NPC1 prom act = activates the NPC1 promoter. Huh7 NPC1 promoter luciferase reporter, 24 h. Potency, µM (highest dose often 9.22 µM), without a hit: at the highest dose activation, most hits filed as activators. 320,000 tested, 2.4% active. AID 485313; also: % of control where 0% means no effect; nearly all actives have a fitted effect of over 60% in size
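Stably transfected Huh7 (NPC1 promoter→luciferase), 1500 cells/well in Opti-MEM + 10% FBS, 2 h settle, then compound 24 h at 37 °C. Luminescence after 10 min with Amplite reagent.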
ELG1 genotox = inducers of genotoxicity in HEK293T ELG1-luciferase cells | HEK293T ELG1-luciferase reporter, luminescence, 16 h | Potency, µM (highest dose often 46 µM), without a hit: at the top dose activity change, positive = activation, usual class: activators | 330,000 tested, 1.3% active; also: % of control where 0% means no effect; nearly all actives have a fitted effect of over 60% in size
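ELG1-luciferase HEK293T cells, 2,000/well; compound pinned in; 16 hr, 37 °C, 5% CO2; ONE-Glo, 30 min RT; luminescence on CCD imager.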
FLuc modulator = firefly luciferase modulation, counter-screen for miR-21 project; P08659; purified FLuc, Km substrates, luminescence inhibition; Potency, µM (top dose mostly 57.5 µM), inactives show top-dose activity change, negative = inhibition, most hits filed as inhibitors; 360,000 tested, 6.9% active;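 also: plate controls were vehicle for no effect and reference inhibitor for full effect; nearly all actives have a fitted effect of over 55% in size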
Target sequence (P08659 whole entry, looked up): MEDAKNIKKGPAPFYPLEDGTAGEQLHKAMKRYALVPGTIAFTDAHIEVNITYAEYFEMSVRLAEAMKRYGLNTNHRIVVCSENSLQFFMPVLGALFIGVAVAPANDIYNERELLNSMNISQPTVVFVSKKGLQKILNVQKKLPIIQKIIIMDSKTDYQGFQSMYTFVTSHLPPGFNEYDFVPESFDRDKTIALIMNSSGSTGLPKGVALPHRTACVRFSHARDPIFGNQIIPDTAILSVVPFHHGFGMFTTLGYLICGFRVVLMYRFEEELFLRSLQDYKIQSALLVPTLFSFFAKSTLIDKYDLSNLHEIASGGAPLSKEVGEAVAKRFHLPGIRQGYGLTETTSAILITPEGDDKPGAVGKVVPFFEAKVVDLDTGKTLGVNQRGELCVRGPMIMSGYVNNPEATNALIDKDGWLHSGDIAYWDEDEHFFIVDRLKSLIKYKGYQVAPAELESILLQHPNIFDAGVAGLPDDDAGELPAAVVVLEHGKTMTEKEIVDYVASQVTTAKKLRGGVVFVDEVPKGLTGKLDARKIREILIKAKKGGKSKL
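Purified P. pyralis luciferase, 10 nM final, with Km-level 10 uM D-luciferin and 10 uM ATP in 50 mM Tris acetate pH 7.5, 10 mM Mg acetate, 0.01% Tween-20, 0.05% BSA; 6-point qHTS titration about 60 µM downward; luminescence read.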
ELG1 DNA repair = ELG1-dependent DNA repair inhibition; HEK293T ELG1-luciferase reporter, luminescence, 16 h; DNA damage induced by 5-fluorouridine; Potency, µM (highest dose often 46.1 µM), inactives show at the highest dose activity change, negative = inhibition, hits mostly inhibitors; 330,000 tested, 2.3% active; AID 504467; also: % is scaled to controls: 0 for no effect and ±100 for the full control effect; nearly all actives have a fitted effect of over 55% in size
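In this reporter screen, reduction of luminescence relative to DMSO vehicle indicated activity. Compounds and 5-fluorouridine were added together to 2,000 cells per well, incubated for 16 hr at 37 °C, then developed with ONE-Glo.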
SMN2 splice up = increases expression of the SMN2 splice variant. HEK293 SMN2-luciferase splicing reporter, luminescence, 30-36 h. AID 1458. 210,000 tested, 2.8% active. Potency, µM (top dose mostly 46.1 µM), for inactives: at the top dose activity change, positive = activation, usual class: activators; also: % of control where 0% means no effect; nearly all actives have a fitted effect of over 55% in size
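qHTS luciferase splicing reporter: luminescence rises when SMN2 exon 7 is included in transfected HEK293 cells. Compound exposure lasted 30-36 h at 37C, with 4.5 mM final sodium butyrate as control, followed by a ONE-Glo read.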
Rab9 promoter act = Rab9 promoter activation. Huh7 Rab9 promoter-luciferase reporter, luminescence, 24 h. AID 485297. 320,000 tested, 2.8% active. Potency, µM (series often up to 9.22 µM), for the others: at the top dose activation, negative = inhibition, hits mostly activators; also: % of control where 0% means no effect; nearly all actives have a fitted effect of over 60% in size
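Huh7 cells stably carrying Rab9 promoter–luciferase reporter, plated 1500 cells/well, compound added after 2 h and incubated 24 h at 37 °C; luciferase luminescence then read after 10 min with detection reagent.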
* hit, by the source's call; [ ] = dose if it differs, or a comment. Rows were chosen to be rich in hits. Some 9.2% of all compounds tested hit in one or more screens of this group. Calls follow the shape of the dose curve; as a rule, active = well fitted curve in the direction sought with a large enough effect; inconclusive = small, poorly fitted or top-dose-only effect, or another doubt; inactive = no such curve, though single readings can be large; an effect the other way counts as inactive or inconclusive. Potency is read from the fitted curve at half-maximal effect.

For S=c1nc(-c2ccccc2)c(-c2ccccc2)n[nH]1 the results were NPC1 prom act -7%, ELG1 genotox -4%, FLuc modulator -3%, ELG1 DNA repair -4% and Rab9 promoter act -1%[1.84 µM].
For CC1(c2ccc3c(c2)OCCO3)NC(=O)N(CC(=O)Nc2ccccc2F)C1=O (stereo not drawn) the results were NPC1 prom act 1%, ELG1 genotox -1%, FLuc modulator 5%, ELG1 DNA repair 13% and Rab9 promoter act -1%.
`COc1ccc2cc(-c3ccon3)ccc2c1` gave NPC1 prom act inconclusive, ELG1 genotox inconclusive, FLuc modulator 3µM*, ELG1 DNA repair inconclusive and Rab9 promoter act inconclusive.
`Cc1ccc(C(=O)Nc2ccccc2)cc1S(=O)(=O)N1CCN(C)CC1` gave NPC1 prom act 8%, ELG1 genotox 4%, FLuc modulator -17%, ELG1 DNA repair 4% and Rab9 promoter act 10%.
For O=C(O)CCCN1C(=O)c2cccc3cccc(c23)C1=O the results were NPC1 prom act -3%, ELG1 genotox 0%, FLuc modulator -1%, ELG1 DNA repair inconclusive and Rab9 promoter act 3%.
`CCS(=O)(=O)c1ccccc1C(=O)N(Cc1cccnc1)c1nc2cc(C)c(C)cc2s1` gave FLuc modulator 21µM*.
For Clc1ccccc1CN1CCN(/N=C/C=C\c2ccco2)CC1 the results were NPC1 prom act 13%, ELG1 genotox 13%, FLuc modulator 17µM*, ELG1 DNA repair inconclusive, SMN2 splice up 20% and Rab9 promoter act inconclusive.
Screening Cc1cc(C)cc(NC(=O)CSc2nnc(-c3cc(C)[nH]n3)n2N)c1 returned NPC1 prom act -3%, ELG1 genotox -4%, FLuc modulator inconclusive, ELG1 DNA repair 4% and Rab9 promoter act -5%.
`CCCc1ccc(C(=O)NNc2cccc(C)c2)cc1` gave NPC1 prom act 29%, ELG1 genotox inconclusive, FLuc modulator 21µM*, ELG1 DNA repair inconclusive and Rab9 promoter act 20%.
c1ccc(N2CCN(c3nc4cc5c(cc4s3)OCCO5)CC2)cc1 was read as NPC1 prom act inconclusive, ELG1 genotox 5%, FLuc modulator inconclusive, ELG1 DNA repair inconclusive, SMN2 splice up 10µM* and Rab9 promoter act inconclusive.
CCN(CC)S(=O)(=O)c1ccc2oc(Nc3ccc(OC)cc3OC)nc2c1 was read as NPC1 prom act 0%, ELG1 genotox -13%, FLuc modulator -8%, ELG1 DNA repair -23% and Rab9 promoter act 1%.
Screening CCOc1ccc(OCCCCn2cnc3ccccc3c2=O)cc1 returned NPC1 prom act 6%, ELG1 genotox -4%, FLuc modulator -10%, ELG1 DNA repair 16µM*, SMN2 splice up -11% and Rab9 promoter act -4%.
`Cc1ccc2nc(-c3ccc4c(c3)OCCO4)cc(C(=O)O)c2c1` gave NPC1 prom act 25%, ELG1 genotox inconclusive, FLuc modulator 2.4µM*, ELG1 DNA repair inconclusive, SMN2 splice up inconclusive and Rab9 promoter act 13%.
CCOc1cc(NC(=S)NCC2CCCO2)c(OCC)cc1NC(=O)c1ccc(F)cc1 (stereo not drawn) was read as NPC1 prom act -5%, ELG1 genotox -2%, FLuc modulator 27µM*, ELG1 DNA repair 13% and Rab9 promoter act -6%.
For COc1cc(NC(=O)c2ccc(Cl)cc2)c2ncccc2c1 the results were NPC1 prom act 6%, ELG1 genotox 1%, FLuc modulator inconclusive, ELG1 DNA repair 0% and Rab9 promoter act -5%.
`CCCCCCCCCCCCCCCC[n+]1cccc2ccccc21` gave NPC1 prom act -40%, ELG1 genotox -3%, FLuc modulator -4%, ELG1 DNA repair 13µM*, SMN2 splice up -59% and Rab9 promoter act -51%.
Screening O=C(Nc1nc(-c2ccc(S(=O)(=O)N3CCCCCC3)cc2)cs1)c1ccccc1 returned NPC1 prom act -7%, ELG1 genotox -26%, FLuc modulator 1%, ELG1 DNA repair 7.3µM*, SMN2 splice up -29% and Rab9 promoter act -1%.
Screening COc1cc2ccccc2cc1C(=O)Nc1ccc(CN2CCOCC2)cc1 returned NPC1 prom act 19%, ELG1 genotox -11%, FLuc modulator 15µM*, ELG1 DNA repair inconclusive and Rab9 promoter act 19%.
Screening CSc1ccc(-c2nnn(Cc3ccc(C)cc3)n2)cc1 returned NPC1 prom act inconclusive, ELG1 genotox inconclusive, FLuc modulator 11µM*, ELG1 DNA repair inconclusive, SMN2 splice up 18% and Rab9 promoter act inconclusive.
CC(C)(C)c1ccc(C(=O)NCc2cccnc2)cc1 was read as NPC1 prom act 22%, ELG1 genotox inconclusive, FLuc modulator inconclusive, ELG1 DNA repair inconclusive, SMN2 splice up 6% and Rab9 promoter act -18%.
O=C(Oc1ccc2ccccc2c1)c1cncc(Br)c1 was read as NPC1 prom act 0%, ELG1 genotox 4%, FLuc modulator -15%, ELG1 DNA repair 9%, SMN2 splice up 3% and Rab9 promoter act -1%.
`O=[N+]([O-])c1ccc(/C=N/NC(=S)Nc2ccccc2F)o1` gave NPC1 prom act 1%, ELG1 genotox 7%, FLuc modulator inconclusive, ELG1 DNA repair inconclusive, SMN2 splice up 5% and Rab9 promoter act -1%.
CC(C)(C)N1C(=O)Cc2c1nc(N)c1c(N)nc(N3CCCCC3CO)c(C#N)c21 (stereo not drawn) was read as NPC1 prom act 24%, ELG1 genotox 2%, FLuc modulator 8.5µM*, ELG1 DNA repair 18%, SMN2 splice up 2% and Rab9 promoter act 23%.
For COc1ccc(Cc2nc3ccc(C(=O)NCCc4ccccc4)cc3o2)cc1 the results were FLuc modulator 4%.
For N#C/C(=C\c1cccnc1)C(=O)Nc1ccccc1[N+](=O)[O-] the results were NPC1 prom act 0%, ELG1 genotox -16%, FLuc modulator 1%, ELG1 DNA repair inconclusive and Rab9 promoter act -2%.
Cc1ccc2sc(NNC(=O)c3cc(=O)c4ccccc4o3)nc2c1C was read as NPC1 prom act 16%, ELG1 genotox inconclusive, FLuc modulator 9.5µM*, ELG1 DNA repair inconclusive and Rab9 promoter act 19%.
COc1cccc([C@@H]2CC=C(C(=O)O)[C@H](c3cccc(Cl)c3)N2S(=O)(=O)c2ccc(C)cc2)c1 was read as NPC1 prom act -1%, ELG1 genotox -2%, FLuc modulator 2%, ELG1 DNA repair 25% and Rab9 promoter act -6%.
`Cc1c(NC(=O)c2cc(-c3ccccc3)nc3ccccc23)c(=O)n(-c2ccccc2)n1C` gave ELG1 genotox -4% and ELG1 DNA repair 5.8µM*.

Bioassay records: PubChem BioAssay, National Center for Advancing Translational Sciences (NCATS)
